Values joined by “and” are separate entries in the source; they are usually repeats but may differ in a detail not shown here. Equal values may be shown once. This is part of a sample that, as a whole, favours compounds with a hit. Of some 79,000 tested, about 15% had one in any assay. Some structures have more than one record in an assay (separate samples or runs), and their calls can disagree. Active and inactive are the calls of the source. Cut-off read from the data, not from the text of the source: active = growth inhibition above about 70%; inactive = the rest.
Key:
[1] = NCI Yeast Anticancer Drug Screen. Data for the rad50 strain (AID 155);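 note: 0% = growth of vehicle-only cultures of the same strain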; details: S. cerevisiae rad50 strain growth inhibition, stronger effect = higher value
How it was run: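 Compounds were tested on a yeast strain with an engineered DNA damage repair alteration; the reported value is growth inhibition normalised to vehicle treatment.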

[2] = NCI Yeast Anticancer Drug Screen. Data for the mec2-1 strain (AID 157); details: S. cerevisiae mec2-1 strain, stronger effect = higher value
How it was run: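 mec2-1 yeast strain, carrying an alteration in DNA damage repair or cell cycle control, was exposed to compounds; growth inhibition was measured relative to vehicle-treated controls.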

[3] = NCI Yeast Anticancer Drug Screen. Data for the sgs1 mgt1 strain (AID 161);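 note: 0% = growth of cultures given vehicle only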; details: S. cerevisiae sgs1 mgt1 strain, stronger effect = higher value
How it was run: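 Yeast cells carrying a defined DNA-repair defect were exposed to test compounds. Growth inhibition was measured relative to vehicle-treated controls.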

[4] = NCI Yeast Anticancer Drug Screen. Data for the cln2 rad14 strain (AID 165);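 note: 0% = growth equal to vehicle treated cultures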; details: S. cerevisiae cln2 rad14 strain, stronger effect = higher value
How it was run: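 Yeast carrying cln2 and rad14 alterations (cell cycle control and DNA damage repair) were exposed to compounds. Growth inhibition was measured against vehicle-treated controls.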

[5] = NCI Yeast Anticancer Drug Screen. Data for the bub3 strain (AID 167); details: S. cerevisiae bub3 mutant strain, stronger effect = higher value
How it was run: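 Growth of a checkpoint-deficient yeast mutant is measured after compound exposure. Values represent inhibition relative to vehicle.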

[6] = NCI Yeast Anticancer Drug Screen. Data for the mlh1 rad18 strain (AID 175); details: S. cerevisiae mlh1 rad18 strain growth inhibition, stronger effect = higher value
How it was run: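 Growth inhibition of the yeast strain was measured after compound exposure and expressed relative to vehicle-treated controls. The strain carries defined defects in DNA damage repair.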

[7] = at 5.0 µM (retest, dose inferred, filed as 0.5)
[8] = at 50.0 µM (retest, dose inferred, filed as 5.0)

Compound	growth inhibition [1, 7]	growth inhibition [1, 8]	growth inhibition ([1]; at 50.0 µM)	growth inhibition [2, 7]	growth inhibition [2, 8]	growth inhibition ([2]; at 50.0 µM)	growth inhibition [3, 7]	growth inhibition [3, 8]	growth inhibition ([3]; at 50.0 µM)	growth inhibition [4, 7]	growth inhibition [4, 8]	growth inhibition ([4]; at 50.0 µM)	growth inhibition [5, 7]	growth inhibition [5, 8]	growth inhibition ([5]; at 50.0 µM)	growth inhibition [6, 7]	growth inhibition [6, 8]	growth inhibition ([6]; at 50.0 µM)
N#Cc1c(/N=C/c2ccccc2Cl)sc2c1CCC2	18% (inactive)	-14% (inactive)	20.1% (inactive)	-14% (inactive)	-4% (inactive)	-0.55% (inactive)	-1% (inactive)	10% (inactive)	12.1% (inactive)	26% (inactive)	11% (inactive)	4.2% (inactive)	0% (inactive)	-10% (inactive)	23.9% (inactive)	-1% (inactive)	-20% (inactive)	13.2% (inactive)
O=C(NNc1ccnc2cc(Cl)ccc12)/C(=C/c1ccc2c(c1)OCO2)NC(=O)c1ccccc1	12% (inactive)	71% (active)	90.7% (active)	-18% (inactive)	46% (inactive)	77.3% (active)	-4% (inactive)	47% (inactive)	86.8% (active)	2% (inactive)	64% (inactive)	79.7% (active)	-9% (inactive)	83% (active)	58.9% (inactive)	-2% (inactive)	71% (active)	93.1% (active)
Cc1nc2ccccc2cc1CCl	-113% (inactive)	91% (active)	82.5% (active)	-44% (inactive)	46% (inactive)	59.5% (inactive)	-51% (inactive)	91% (active)	63.8% (inactive)	-47% (inactive)	80% (active)	70.3% (active)	-69% (inactive)	76% (active)	32.9% (inactive)	-122% (inactive)	90% (active)	69.8% (inactive)
Cc1c(N)nc(C(CC(N)=O)NCC(N)C(N)=O)nc1C(=O)NC(C(=O)NC(C)C(O)C(C)C(=O)NC(C(=O)NCCc1nc(-c2nc(C(=O)NCCCNCCCCN)cs2)cs1)C(C)O)C(OC1OC(CO)C(O)C(O)C1OC1OC(CO)C(O)C(OC(N)=O)C1O)c1cnc[nH]1 (configuration not stated)	92% (active)	98% (active)	99% (active) and 88.6% (active)	37% (inactive)	98% (active)	99.2% (active) and 88.1% (active)	77% (active)	98% (active)	99% (active) and 88.2% (active)	65% (inactive)	98% (active)	97.7% (active) and 86.5% (active)	76% (active)	98% (active)	99% (active) and 87.9% (active)	94% (active)	98% (active)	98.9% (active) and 90% (active)
C=C1C(=O)OC2C[C@@]3(C)CCC[C@H](C)C3=CC12 (some centres not stated) (tested in a mixture with another compound)	15% (inactive)	97% (active)	85.2% (active)	32% (inactive)	99% (active)	93% (active)	27% (inactive)	99% (active)	93.1% (active)	19% (inactive)	79% (active)	60.5% (inactive)	5% (inactive)	97% (active)	92.5% (active)	23% (inactive)	98% (active)	89.2% (active)
O=c1cc[nH]c2ccccc12	34% (inactive)	81% (active)	13.5% (inactive) and 0% (inactive)	24% (inactive)	63% (inactive)	1.25% (inactive) and -3.85% (inactive)	16% (inactive)	64% (inactive)	-6.85% (inactive) and 7.5% (inactive)	6% (inactive)	48% (inactive)	7.35% (inactive) and -24.1% (inactive)	71% (active)	98% (active)	-1.2% (inactive) and -1.85% (inactive)	50% (inactive)	88% (active)	0.7% (inactive) and 0.35% (inactive)
Cc1cc(O)c(C(C)C)cc1Cl	5% (inactive)	79% (active)	53.1% (inactive) and 98.7% (active)	4% (inactive)	90% (active)	41% (inactive) and 98.6% (active)	-6% (inactive)	38% (inactive)	45.5% (inactive) and 99.2% (active)	-4% (inactive)	48% (inactive)	4.75% (inactive) and 79.6% (active)	-4% (inactive)	98% (active)	13.2% (inactive) and 97.5% (active)	7% (inactive)	84% (active)	26.8% (inactive) and 98.8% (active)
CCCCCCCCCCSC(=N)N	-141% (inactive) and 19% (inactive)	82% (active) and 91% (active)	52.9% (inactive) and 95.7% (active)	-48% (inactive) and -3% (inactive)	71% (active) and 86% (active)	49.8% (inactive) and 89.2% (active)	-54% (inactive) and 22% (inactive)	90% (active) and 95% (active)	52.5% (inactive) and 96.5% (active)	-50% (inactive) and 8% (inactive)	49% (inactive) and 62% (inactive)	57.5% (inactive) and 57.2% (inactive)	-47% (inactive) and 22% (inactive)	84% (active) and 92% (active)	52.5% (inactive) and 94.3% (active)	-134% (inactive) and 1% (inactive)	79% (active) and 90% (active)	52% (inactive) and 92.1% (active)
CCN(CC)C(=S)Sc1nc2ccccc2s1	-3% (inactive)	88% (active)	34.2% (inactive)	-2% (inactive)	87% (active)	-12.1% (inactive)	0% (inactive)	95% (active)	16.7% (inactive)	-7% (inactive)	13% (inactive)	-54.5% (inactive)	24% (inactive)	91% (active)	68.1% (inactive)	5% (inactive)	63% (inactive)	18.4% (inactive)
CC(=O)Nc1nc([N+](=O)[O-])c(C(C)C)s1	4% (inactive)	1% (inactive)	10.1% (inactive)	-2% (inactive)	4% (inactive)	10.6% (inactive)	3% (inactive)	4% (inactive)	-1.85% (inactive)	-6% (inactive)	-4% (inactive)	1.55% (inactive)	-3% (inactive)	9% (inactive)	-7.8% (inactive)	5% (inactive)	15% (inactive)	18.2% (inactive)
COc1ccc2[nH]c3c(C)c4ccncc4c(C)c3c2c1	95% (active)	99% (active)	92.6% (active) and 99% (active)	40% (inactive)	99% (active)	93.7% (active) and 99.5% (active)	39% (inactive)	99% (active)	93.2% (active) and 99.4% (active)	21% (inactive)	99% (active)	91.8% (active) and 99% (active)	30% (inactive)	99% (active)	92.7% (active) and 99.3% (active)	55% (inactive)	99% (active)	92.8% (active) and 99.4% (active)
S=c1nc[nH]c2[nH]ccc12	-3% (inactive)	-4% (inactive)	10.1% (inactive)	2% (inactive)	-3% (inactive)	0.6% (inactive)	0% (inactive)	-2% (inactive)	-2.35% (inactive)	-2% (inactive)	-7% (inactive)	48% (inactive)	-1% (inactive)	-6% (inactive)	-5.4% (inactive)	-1% (inactive)	0% (inactive)	2.8% (inactive)
O=[N+]([O-])c1cc([N+](=O)[O-])c2ccccc2c1NS(=O)(=O)/C=C/c1ccccc1	5% (inactive)	54% (inactive)	53% (inactive)	8% (inactive)	64% (inactive)	70.7% (active)	16% (inactive)	47% (inactive)	49% (inactive)	10% (inactive)	77% (active)	50.4% (inactive)	2% (inactive)	42% (inactive)	16.3% (inactive)	7% (inactive)	71% (active)	44.5% (inactive)
O=C(O)COc1ccc(OCC(=O)O)cc1	3% (inactive)	42% (inactive)	-11.4% (inactive) and 55.8% (inactive)	-3% (inactive)	-2% (inactive)	-5.05% (inactive) and -20.9% (inactive)	-1% (inactive)	1% (inactive)	-11.5% (inactive)	1% (inactive)	-5% (inactive)	-68.3% (inactive)	1% (inactive)	4% (inactive)	-4.55% (inactive)	-3% (inactive)	1% (inactive)	0.9% (inactive) and 18.2% (inactive)
